# rCAG binder-1: r(CAG) repeat RNA binding. AID 651821. hit rate 1.3% among 370,000. inhibition, % at 3 µM. TO-PRO-1 dye displacement fluorescence;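 active = inhibition above the plate cutoff, the mean of all test compounds on that plate plus 3 SD, cut at about 35% in these data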;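 also: 0% = DMSO alone and 100% = 100 µM mitoxantrone as full dye displacement; higher means more dye released from RNA so lower well fluorescence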
# MsrA act: bovine methionine sulfoxide reductase A activation; hit rate 0.3% among 360,000; activation, % at 10.6 µM; purified bovine MsrA, absorbance read-out; in the data active = activation above about 7.5%;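 also: 0% = vehicle and 100% = reference activator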
# PG9 binder: small molecules binding HIV-1 gp120 antibody PG9; TR-FRET gp120-PG9 antibody binding; inhibition, % at 6.7 µM; hit rate 0.43% among 360,000; in the data active = inhibition above about 8.5%
# HGIII-sPLA2 inh: Blocks human group III sPLA2 activity; QFRET BODIPY PC-A2 liposome hydrolysis, fluorescence; Q9NZ20; hit rate 0.56% among 370,000; inhibition, % at 12.2 µM; AID 743126;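 active = inhibition above mean plus 3 SD of compounds lying within the high and low control bounds, cut at about 19% in these data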;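 also: 0% = median of test compound wells and 100% = no enzyme DMSO wells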
# Target sequence (Q9NZ20 whole entry, looked up): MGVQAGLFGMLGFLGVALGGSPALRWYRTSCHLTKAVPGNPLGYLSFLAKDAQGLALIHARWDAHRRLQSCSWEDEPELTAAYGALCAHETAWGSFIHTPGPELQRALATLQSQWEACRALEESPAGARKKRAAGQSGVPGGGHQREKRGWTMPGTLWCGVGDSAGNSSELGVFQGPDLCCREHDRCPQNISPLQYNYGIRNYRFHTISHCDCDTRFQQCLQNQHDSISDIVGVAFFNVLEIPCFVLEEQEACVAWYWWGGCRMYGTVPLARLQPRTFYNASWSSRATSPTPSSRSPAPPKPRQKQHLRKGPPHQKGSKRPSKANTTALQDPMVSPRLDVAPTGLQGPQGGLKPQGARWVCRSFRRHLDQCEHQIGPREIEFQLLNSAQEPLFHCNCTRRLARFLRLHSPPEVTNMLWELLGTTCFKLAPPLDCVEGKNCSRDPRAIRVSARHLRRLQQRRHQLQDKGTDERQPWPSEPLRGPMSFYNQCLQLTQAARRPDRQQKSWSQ
# MsrA inh: inhibitors of bovine MsrA; purified bovine MsrA, absorbance read-out; inhibition, % at 15.5 µM; hit rate 0.75% among 360,000; in the data active = inhibition above about 4.5%;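 also: 0% = vehicle wells with enzyme and 100% = reference inhibitor wells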
# rCAG bind conf: r(CAG) RNA repeat binding, confirmation; shares compounds with rCAG binder-1; hit rate 70% among 4,300; TO-PRO-1 dye displacement fluorescence; inhibition, % at 3 µM;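 active = inhibition above a per-plate cutoff, the mean inhibition of sample wells plus 3 SD, cut at about 35% in these data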;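 also: loss of TO-PRO-1 fluorescence as compound displaces dye from 1x1 AA loop RNA; 0% = DMSO only wells and 100% = 100 µM mitoxantrone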
# DNA CAG counter: DNA CAG dye complex inhibition counter-screen; d(CAG) DNA oligo TO-PRO-1 dye displacement, fluorescence; inhibition, % at 3 µM; hit rate 94% among 4,300; shares compounds with rCAG binder-1;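 active = inhibition above its plate's cutoff, the mean test-well inhibition plus 3 SD, cut at about 4.8% in these data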;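 also: 0% = DNA dye mix with DMSO and 100% = 100 µM mitoxantrone; hits displace the dye from DNA and so lower well fluorescence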
# DNA CAG DR: DNA CAG dye complex inhibition, dose response counter-screen; shares compounds with rCAG binder-1; DNA CAG/GTC duplex TO-PRO-1 dye displacement fluorescence; IC50, µM; hit rate 20% among 250; in the data active = IC50 below about 10 µM
# dCAG TOPRO ctr: counter-screen for rCAG binders: DNA CAG TO-PRO-1 complex inhibitors, late stage | shares compounds with rCAG binder-1 | d(CAG) DNA duplex TO-PRO-1 dye displacement, fluorescence | IC50, µM | hit rate 80% among 30
# rCAG binder-2: molecules binding r(CAG) RNA repeats, late stage dose response; shares compounds with rCAG binder-1; r(CAG) RNA TO-PRO-1 dye displacement, fluorescence; IC50, µM; hit rate 100% among 30; AID 720651
# Active calls of the source: *; i = inactive; . = not tested or not shown. Compounds with a hit are over-represented: about 3.2% of the library has one in this group of screens. Unless noted, no rule for the calls is given here.
SMILES,rCAG binder-1,MsrA act,PG9 binder,HGIII-sPLA2 inh,MsrA inh,rCAG bind conf,DNA CAG counter,others
CC(C)(C)c1ccc(S(=O)(=O)NC(=O)C2(C)CCN2C(=O)c2cccc3ccccc23)cc1 (stereo not given),57*,-2,0,-13,1,52*,16*,
C[C@H]1[C@@H](OC(=O)Nc2cccc(C(F)(F)F)c2)CC[C@@]23CCCN2C(=O)CCC[C@@H]13,.,.,.,16,.,.,.,
CN(C)CCC(=O)C(Cc1ccccc1)c1ccccc1 (stereo not given),35*,-13,-1,-6,0,-1,-1,
Cn1c(=O)c2cc(S(=O)(=O)N3CCN(c4ccc(F)cc4)CC3)ccc2n(C)c1=O,1,.,.,3,.,.,.,
Cc1ccc(O)c(Cc2cc(C)cc(Cc3cc(C)ccc3O)c2O)c1,40*,-3,-2,-86,2,39*,11*,
N#Cc1c(-c2ccc(F)cc2)cc(-c2cccs2)nc1SCC(=O)O,56*,-3,0,-18,4,45*,14*,
Cc1ccc(OCCCC(=O)Nc2ccc(S(=O)(=O)Nc3cc(C)on3)cc2)cc1,49*,-3,1,-46,0,36*,12*,
CCOc1ccc(S(=O)(=O)N2CN3CCN(C3)C2)cc1,-5,-5,1,15,1,.,.,
COc1ccc(-c2nnc(-c3cccnc3)o2)cc1OC,1,-1,-2,0,2,.,.,
CCC(=O)N1CCc2cc(Br)c(S(=O)(=O)N3CCC(C(=O)NCCCOC(C)C)CC3)cc21,2,.,.,1,.,.,.,
O=C(/C=C/c1ccccc1)Nc1cc(NC(=O)/C=C/c2ccccc2)cc(C(=O)O)c1,75*,-2,-5,-46,3,81*,52*,
COc1ccc(Nc2nc3ccccc3nc2NS(=O)(=O)c2ccc(NC(C)=O)cc2)cc1,80*,-3,-3,-35,2,60*,21*,
O=C(Nc1c(-c2ccc(F)cc2)nc2ncccn12)C1CC1,1,.,.,0,.,.,.,
CC1=C(C(=O)Nc2ccccc2)C(c2ccc(C)o2)n2c(s/c(=C/c3ccccc3)c2=O)=N1 (stereo not given),6,-1,1,-2,0,.,.,
COC(=O)c1cc2c(-c3ccccc3)cc3ccccn3c-2c1C(=O)OC,4,-11,4,3,1,.,.,
Cc1nnc(NC(=O)Nc2cccc(Cl)c2)s1,50*,2,-1,-11,-1,9,12*,
O=c1c2ccccc2[nH]n1[C@@H](Cc1ccccc1)Cn1cc(-c2ccc(-c3ccccc3)cc2)nn1,19,.,.,-12,.,.,.,
O=C(O)c1cc(NC(=O)c2ccc([N+](=O)[O-])cc2)cc(NC(=O)c2ccc([N+](=O)[O-])cc2)c1,50*,-1,0,0,1,34,7.2*,
Cc1ccc(C)c(OCC(=O)Nc2nonc2NC(=O)COc2cc(C)ccc2C)c1,13,0,0,-15,2,.,.,
Nc1nn2c(-c3ccccc3)cc(=O)[nH]c2c1N=Nc1ccc(Br)cc1,35*,-4,-2,0,-1,80*,40*,
O=C(Nc1ccccc1)Oc1ccccc1N1CCOCC1,-2,-5,-1,-1,-1,.,.,
C[C@@H]1CN([C@H](C)CO)C(=O)c2cc(NC(=O)Nc3ccccc3)ccc2O[C@@H](C)CCCCO[C@H]1CN(C)S(=O)(=O)c1ccc(F)cc1,.,.,.,-48,.,.,.,
CC(=O)OC(C)C1C2=C(C(=O)CC1(C)O)C(=O)c1c(ccc(-c3ccc4c(c3O)C(=O)C3=C(C4=O)C(C(C)OC(C)=O)C(C)(O)CC3=O)c1O)C2=O (stereo not given),59*,-1,-1,5,0,67*,34*,DNA CAG DR=8*
COc1cc(/C=C2/SC(=O)NC2=O)ccc1OCc1ccccc1,59*,-15,-1,-42,4,51*,13*,
O=C(O)CC(C(=O)O)N1C(=O)/C(=C/c2ccc(-c3nc4ccccc4s3)o2)SC1=S (stereo not given),62*,-2,-6,-11,1,54*,19*,
SMILES,rCAG binder-1,MsrA act,PG9 binder,HGIII-sPLA2 inh,MsrA inh,rCAG bind conf,DNA CAG counter,others
O=C(O)CSc1cc(C(=O)c2cc(F)ccc2O)cn2c(=O)c3c(-c4ccccc4)csc3nc12,85*,-3,-1,-19,2,90*,70*,
COc1ccc(NC(=O)CNC(=O)c2sc3ccccc3c2Cl)c(OC)c1,7,-5,0,8,1,.,.,
Cc1ccc(N=Nc2c(O)n(CN3CCOCC3)c3ccccc23)cc1,.,-9,.,.,.,.,.,
CCc1ccccc1CNC(=O)C1CCC(CNS(=O)(=O)c2cccc3cccnc23)CC1 (stereo not given),5,.,.,-4,.,.,.,
Cc1cc(C)cc(C(=O)OCCN(C)C2CN(Cc3cn(Cc4cccc(F)c4)nn3)S(=O)(=O)C2)c1 (stereo not given),0,.,.,-1,.,.,.,
CCOC(=O)c1c(NC(=O)C(=O)N/N=C/c2ccc(OCC)cc2)sc2c1CCCCC2,1,-4,-1,6,-1,.,.,
CC(C)(C)c1ccc(S(=O)(=O)NC(=O)C2(C)CCN2C(=O)Cc2ccccc2Cl)cc1 (stereo not given),47*,-8,0,-5,-1,56*,21*,
O=C(O)c1ccccc1N1C(=O)C2C3c4ccccc4C(Br)(c4ccccc43)C2C1=O (stereo not given),35*,-5,-3,-24,2,27,4.5*,
O=c1oc2ccccc2cc1-c1nc(-c2cccs2)cs1,41*,-2,1,-5,1,12,8.6*,
NC(=O)C1CC(=O)N(c2ccc(OCc3ccc(Cl)cc3Cl)cc2)C1 (stereo not given),-3,-1,-1,8,-1,.,.,
Cn1c(=O)c(C#N)c(-c2ccc(F)cc2)c2cc(C(=O)c3cc(Cl)cc(Cl)c3O)cnc21,75*,-2,1,0,-1,83*,41*,
CC(=O)N[C@@H]1C[C@@H]2O[C@H](CO)CC[C@@H]2O[C@@H]1CCc1ccc(-c2ccc(F)cc2)cc1,4,.,.,9,.,.,.,
CC(=O)C1=CCC(c2cccs2)N(S(=O)(=O)c2ccc(C)cc2)C1 (stereo not given),5,-4,-1,-7,-1,.,.,
c1ccc(CNC2CCC23CCC(c2ccccc2)CC3)cc1 (stereo not given),-1,.,.,5,.,.,.,
O=C(c1c(F)cccc1F)N1CCC(Oc2cccnc2)CC1,0,.,.,3,.,.,.,

# Screens from PubChem.
